Reference: PubChem BioAssay AID1159580 (chemical genetic matrix, 2015)
“And” between values parts separate entries of the source, which are not always exact repeats. Identical values can stand only once. The campaign covered roughly 5,500 compounds. About 2,000 (36%) were called active. Not shown: some 18% with an inconclusive outcome. Cut-off read from the data, not from the text of the source: active = normalized growth mostly below about 0.91 (no sharp cut-off); inconclusive = no clear call, values can overlap the other calls; inactive = mostly above about 0.92. This is one part of the list.

Assay: chemical genetic growth profiling, strain panel (AID 1159580);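 note: tested at 20 µM; growth read once vehicle control cultures reached saturation at 30 °C; 1 = growth at the plate median or of vehicle wells; lower values mean less growth of the strain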
Conditions: S. cerevisiae deletion strains, growth OD

Measured: normalized growth

CCOC(=O)OC(C)OC(=O)C1N2C(=O)C(NC(=O)[C@H](N)c3ccccc3)C2SC1(C)C (some centres undefined)
inactive: locus YAL013W, strain DEP1, hits give low values 0.98 | locus YAL021C, strain ccr4, hits give low values 0.986 | locus YAL026C, strain drs2, hits give low values 0.981 | locus YAL030W, strain snc1, hits give low values 0.98 | locus YBL061C, strain skt5, hits give low values 0.978 | locus YBR009C, strain hhf1, hits give low values 0.992 | locus YBR021W, strain FUR4, hits give low values 1.03 | locus YBR023C, strain chs3, hits give low values 0.986 | locus YBR171W, strain sec66, hits give low values 0.968 | locus YBR229C, strain ROT2, hits give low values 0.961 | locus YBR231C, strain swc5, hits give low values 0.987 | locus YBR279W, strain paf1, hits give low values 0.989 | locus YCL011C, strain gbp2, hits give low values 0.965 | locus YCL016C, strain dcc1, hits give low values 0.993 | locus YCL029C, strain bik1, hits give low values 0.988 | locus YCL061C, strain MRC1, hits give low values 0.998 | locus YCL069W, strain vba3, hits give low values 0.998 | locus YCR088W, strain abp1, hits give low values 0.985 | locus YDL005C, strain med2, hits give low values 0.983 | locus YDL035C, strain GPR1, hits give low values 0.984 | locus YDL040C, strain nat1, hits give low values 0.989 | locus YDL074C, strain BRE1, hits give low values 0.917 | locus YDL101C, strain DUN1, hits give low values 0.97 | locus YDL134C, strain PPH21, hits give low values 0.998 | locus YDL185W, strain tfp1, hits give low values 0.975 | locus YDL192W, strain arf1, hits give low values 0.985 | locus YDR001C, strain nth1, hits give low values 0.983 | locus YDR069C, strain doa4, hits give low values 0.993 | locus YDR101C, strain arx1, hits give low values 0.962 | locus YDR137W, strain rgp1, hits give low values 0.994 | locus YDR159W, strain sac3, hits give low values 1 | locus YDR162C, strain NBP2, hits give low values 0.989 | locus YDR195W, strain ref2 0.985 | locus YDR297W, strain sur2, hits give low values 0.977 | locus YDR318W, strain mcm21, hits give low values 0.992 | locus YDR334W, strain swr1, hits give low values 0.943 | locus YDR335W, strain msn5, hits give low values 0.979 | locus YDR388W, hits give low values 0.991 | locus YDR392W, strain spt3, hits give low values 0.946 | locus YDR502C, strain sam2, hits give low values 0.99 | locus YEL003W, strain gim4, hits give low values 0.98 | locus YEL037C, strain rad23, hits give low values 0.987 | locus YEL061C, strain CIN8 (second series), hits give low values 0.984 | locus YEL061C, strain CIN8, hits give low values 0.976 | locus YER015W, strain faa2, hits give low values 0.981 | locus YER016W, strain bim1, hits give low values 0.99 | locus YER110C, hits give low values 0.982 | locus YER111C, strain swi4, hits give low values 0.985 | locus YER155C, strain BEM2 (second series), hits give low values 0.995 | locus YER155C, strain BEM2, hits give low values 0.992 | locus YER167W, strain BCK2, hits give low values 0.997 | locus YFR010W, strain ubp6, hits give low values 0.977 | locus YGL078C, strain dbp3, hits give low values 0.974 | locus YGL086W, strain mad1, hits give low values 0.966 | locus YGL167C, strain pmr1, hits give low values 0.991 | locus YGL173C, strain kem1, hits give low values 0.975 | locus YGL227W, strain vid30, hits give low values 0.993 | locus YGL240W, strain doc1, hits give low values 0.984 | locus YGL248W, strain PDE1, hits give low values 0.969 | locus YGL253W, strain hxk2, hits give low values 0.971 | locus YGR135W, strain pre9, hits give low values 1.04 | locus YGR252W, strain gcn5, hits give low values 0.945 | locus YHR013C, strain ard1, hits give low values 0.967 | locus YHR027C, strain rpn1, hits give low values 0.963 | locus YHR030C, strain SLT2, hits give low values 0.996 and 1.02 | locus YHR079C, strain IRE1 (second series), hits give low values 0.993 | locus YHR079C, strain IRE1, hits give low values 0.98 | locus YHR094C, strain hxt1, hits give low values 0.984 | locus YHR129C, strain ARP1, hits give low values 0.993 | locus YHR142W, strain chs7, hits give low values 0.954 | locus YHR200W, strain rpn10, hits give low values 0.997 | locus YIL066C, strain RNR3, hits give low values 0.944 | locus YIL073C, strain SPO22, hits give low values 0.966 | locus YIL125W, strain kgd1, hits give low values 0.995 | locus YIR030C, strain dcg1, hits give low values 0.986 | locus YJL092W, strain hpr5, hits give low values 0.994 | locus YJL095W, strain BCK1 (second series), hits give low values 0.994 | locus YJL095W, strain BCK1, hits give low values 0.949 and 0.988 | locus YJL115W, strain asf1, hits give low values 0.974 | locus YJL129C, strain trk1, hits give low values 1.01 | locus YJL134W, strain LCB3, hits give low values 0.992 | locus YJL154C, strain vps35, hits give low values 0.989 | locus YJL164C, strain tpk1, hits give low values 0.975 | locus YJL166W, strain qcr8, hits give low values 0.971 | locus YJL168C, strain set2, hits give low values 0.984 | locus YJL187C, strain SWE1 (second series), hits give low values 0.935 | locus YJL187C, strain SWE1, hits give low values 0.989 | locus YJR043C, strain POL32, hits give low values 0.98 | locus YJR066W, strain TOR1, hits give low values 0.966
